# Screening results: PubChem BioAssay, several laboratories
# HSF1 activator: HSF-1 activators, primary screen, NIH3T3-HGL cells, MG132 stress, luminescence, single point; 300,000 tested, 1.7% active; NIH3T3-HGL HSF-1 luciferase reporter, 8 h; 100% = twice DMSO control signal; activation, % at 9 µM; AID 504408, 2011;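 active = mean replicate activation of at least 50% with a set share of replicates each reaching 50%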;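 note: 0% = median of the neutral control wells and 100% = twice that signal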
# pCIP destab: p/CIP-EGFP fusion destabilizers, primary screen, fluorescence, F442A cells. 16 h. decrease of EGFP signal, % at 10 µM. Q05BA5. 290,000 tested, 0.01% active;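 active = EGFP signal decrease of at least 30% at 10 µM or well 3 SD below plate mean, unless failing retest; inactive = the rest, including hits failing retest or dose response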
# Hsp70 act: Hsp70 transcriptional activators, primary screen, cell-based, HeLa, Hsp70 promoter luciferase, luminescence, 10 µM; HeLa Hsp70 promoter luciferase reporter; scaled: vehicle 0, proteasome-inhibitor control 100%; activation, % at 10 µM; 200,000 tested, 0.04% active; AID 1203, 2008;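 active = activation above the mean across all tested compounds plus 3 SD, cutoff set per campaign, cut at about 5.5% in these data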;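 note: 100% = MG132 at 30 µM as the positive control and 0% = DMSO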
# HSP90 inh: HSP90 inhibitors, primary screen, cell lysate, luminescence. inhibition, % at 5.6 µM. 290,000 tested, 0.91% active. Heat shock protein HSP 90 (rabbit reticulocyte lysate; luciferase refolding). Rabbit reticulocyte lysate, luciferase refolding luminescence, 3 h. AID 1789, 2009;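 active = inhibition above the screen-wide mean plus 3 SD, computed separately per campaign, cut at about 16% in these data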;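 note: 0% = DMSO wells and 100% = 60 µM geldanamycin wells; inhibitors lower the luminescence because luciferase stays unfolded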
# HSF1 inh: HSF1 inhibitors in luciferase reporter cells, primary screen, cell-based, NIH3T3, luminescence | NIH3T3-HGL HSE-luciferase, MG132-induced, luminescence 8 h; hits give low values | activity change, negative = inhibition, % at 7.5 µM (by protocol) | 300,000 tested, 0.77% active | AID 2098, 2009;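 active = more than half of replicate wells show activity change below -50%, luminescence cut by over half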;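 note: luciferase reports HSF-1 transcriptional activity via heat shock element; 0% = median of DMSO wells and -100% = zero luminescence signal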
# NALP1 inh: NALP1 inflammasome inhibitors in reconstituted yeast, colorimetric, S. cerevisiae, triplicate retest | inhibition, % at 10 µM | 280,000 tested, 0.61% active | S. cerevisiae NALP1/ASC/caspase-1 growth, X-gal OD620, 72 h; in the data active = inhibition mostly above about 24%, no sharp cut-off; inactive = mostly below about 32%
# Starred values were filed as active, the others as inactive; ? = inconclusive; / = no result given. Rows were chosen to be rich in hits. Some 3.8% of all compounds tested hit in one or more screens of this group.
SMILES,HSF1 activator,pCIP destab,Hsp70 act,HSP90 inh,HSF1 inh,NALP1 inh
COc1ccc(/C=C/C(=O)NCCSCc2ccco2)cc1OC,-8.6,-3.6,/,1.4,-6.7,38.8*
COc1cc(SC)ccc1C(=O)Nc1ccc(C)cc1C,39.6,-11.7,0.0,0.3,25.7,32.9
CCC(C)c1ccc(O)c(NC(=S)NC(=O)c2cccnc2)c1 (configuration not stated),71.7*,-21.7,0.3,-3.6,53.9,-7.9
CC1=CC(C)(C)N(C(=O)CSc2nnc(N)s2)c2c(C)cc(C)cc21,/,-4.1,-0.4,-2.8,/,5.6
Cc1ccc(N=C2SC(C(=O)NCCc3ccccc3)CC(=O)N2C)cc1C (configuration not stated),69.8*,0.4,-0.3,-0.8,17.7,3.4
Cc1cc(C)cc(NC(=O)C2CCCN(c3ncccn3)C2)c1 (configuration not stated),3.2,-0.8,/,-4.2,-5.0,1.8
Cc1ccc(/C=C2\SC(=S)N(CCCC(=O)NNC(=O)c3ccccc3O)C2=O)cc1,-56.1,-1.9,/,6.1,-51.5*,/
COc1cccc(/C=N/NC(=O)c2ccoc2C)c1,24.4,-6.5,/,6.2,7.8,35.5*
O=C(O)c1cc2n(n1)C(C(F)(F)F)CC(C1CC1)N2 (configuration not stated),8.8,17.1,/,1.0,-2.5,/
CCn1c(SCC(=O)N/N=C/C=C/c2ccco2)nc2ccccc21,78.5*,-3.2,0.1,2.9,46.9,30.2
Cc1ccc(NC(=O)Nc2cccc([N+](=O)[O-])c2)cc1F,41.9,5.3,0.1,0.2,-0.2,30.2
COC(=O)c1cccc(C(=O)N2CCCC(C(=O)c3ccccc3OC)C2)c1 (configuration not stated),58.6*,-9.5,/,-3.9,19.8,12.8
Cc1ccc(C(=O)NCCSC(C)(C)C)cc1[N+](=O)[O-],28.4,0.2,-0.2,-4.0,15.2,26.0
O=C(N/N=C/c1ccccc1Cl)c1n[nH]c2c1CCCC2,-71.5,3.9,-0.5,20.1*,-66.5*,15.7
COC(=O)Cn1cc([N+](=O)[O-])nc1C,3.9,-2.6,-0.2,2.6,-3.3,-11.1
CCC(C(=O)NC(C)(C)C)N(Cc1ccccc1Cl)C(=O)c1snc(C(N)=O)c1N (configuration not stated),16.0,4.5,/,0.6,11.5,27.4
Cc1ccc(Cn2ccc(-c3cnc(-c4ccccc4)s3)n2)cc1,45.0,5.0,-0.1,-1.8,23.7,1.0
COCCn1c(SCC(=O)NC2CCCCC2)nc2c(c1=O)SCC2,57.9*,-5.8,/,4.3,22.8,4.4
O=C(Cn1nnc2ccccc21)c1ccc(Cl)cc1,27.5,3.8,/,-0.9,9.4,-0.3
CCOc1ccc(C(=O)n2cc(C(=O)OC)c3ccccc32)cc1,-5.6,2.9,/,1.3,-7.3,-1.3
COc1ccc(S(=O)(=O)NCCc2c(C)nn(C)c2Oc2ccccc2)cc1,12.1,7.8,-0.3,0.2,0.5,30.3
O=C(/C=C/c1ccc(Cl)cc1Cl)N1CCc2ccccc21,55.0*,0.2,0.6,-3.8,21.5,32.5
COc1ccc(C(C)NC(=O)Cc2ccc(Br)cc2)cc1 (configuration not stated),60.9*,-10.5,0.0,0.0,21.9,9.2
O=C(c1ccco1)N1CCCN(Cc2cn[nH]c2-c2ccc(-c3ccccc3)cc2)CC1,76.3*,-10.4,0.9,8.5,34.0,8.4
Cc1ncc(CN2CCCC(C(=O)Nc3ccc(-c4ccco4)cc3)C2)cn1 (configuration not stated),3.3,-11.8,/,2.4,-3.5,-8.9
SMILES,HSF1 activator,pCIP destab,Hsp70 act,HSP90 inh,HSF1 inh,NALP1 inh
CCOc1ccc(S(=O)(=O)N2CCN(Cc3ccco3)CC2)cc1,3.8,14.6,/,-1.6,-0.6,9.3
COc1ccccc1C(=O)O/N=C(\N)c1ccccc1Cl,69.6*,-3.4,0.1,-7.3,23.9,30.7
COc1cc2cc(NC(C)=O)cc(NCc3ccccc3)c2cc1OC,66.4*,-23.9,/,-2.7,27.7,7.8
COc1ccc(NC(=O)c2cc(C)n(Cc3cccs3)c2C)cc1,67.6*,-22.7,/,1.2,40.2,13.0
O=C(COC(=O)c1ccccc1C(=O)c1ccc(Cl)c([N+](=O)[O-])c1)NC1CCCCCC1,-0.4,-16.7,0.3,4.2,-3.1,35.6*
COc1ccc2ccccc2c1C1CC(=O)N2CN(C3CCCCC3)CSC2=C1C#N (configuration not stated),-63.6,-0.8,-0.5,-2.7,-53.7*,-2.3
Cc1cc(C)n(C(C[N+](=O)[O-])c2ccc(Cl)cc2)n1 (configuration not stated),-10.1,7.3,-0.2,4.5,-3.1,101.0*
CCCn1c(=O)c(C#N)cn(C2CC2)c1=O,1.8,7.1,/,4.4,-2.0,/
O=C(NC1C(=O)NNC1c1ccccc1)c1ccccc1 (configuration not stated),167.8*,-2.3,0.5,8.0,116.3,7.2
COc1cccc2[nH]c3c(N4CCC(C)CC4)ncnc3c12,20.6,-3.9,-0.5,-2.6,-3.0,16.8
CCCC(=O)Nc1ccc(Cl)c(NC(=O)c2cccnc2)c1,-89.3,11.9,1.2,2.5,-86.7*,33.9
C(=N\Nc1nc2ccccc2[nH]1)/c1cccs1,112.9*,5.6,-0.1,-4.1,99.4,8.0
CCCCNC(=O)CCc1nc2cccnc2n1Cc1ccccc1,-2.7,-11.9,/,-2.2,5.7,8.4
O=C(NN/C(=N/S(=O)(=O)c1ccc(Cl)cc1)c1ccccc1)c1ccc(O)cc1,60.5*,7.4,0.0,2.6,32.8,43.5
O=C(NC1CCCCC1)C(c1ccc(F)cc1)N(CCCN1CCOCC1)C(=O)c1ccc(CN2CCOCC2)o1 (configuration not stated),15.2,-1.3,/,-2.0,1.4,29.4
Oc1c(Cl)cc(Cl)cc1C=Nc1cc(C(F)(F)F)ccc1N1CCc2ccccc2C1,69.9*,8.2,/,14.2,36.8,27.3
CCc1c(C)nc2cc(-c3cccc(Br)c3)[nH]n2c1=O,34.1,9.0,/,0.0,20.7,8.6
COc1ccc(CCNC(=O)c2nonc2N)cc1,61.1*,2.5,0.1,-2.9,41.4,1.8
C=CC(=O)NC(C)(C)Cc1ccccc1,-31.0,-10.7,0.2,-5.5,?,7.3
